Bioassay records deposited in PubChem BioAssay by National Center for Advancing Translational Sciences (NCATS).
Compounds with a hit are over-represented: about 6.6% of the library has one in this group of screens.
HepG2 tox = kills HepG2 cells in TGF-b inhibitor counter-screen. HepG2 CAGA-GFP viability, ATP luminescence, 18 h. hit rate 0.76% among 410,000. Potency, µM (top dose mostly 46.1 µM), without a hit: at the highest dose activity change, negative = cytotoxicity, actives largely listed as cytotoxic
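CellTiter-Glo luminescence gave cytotoxicity after 18 hours at 37 degrees C. The cells were HepG2 CAGA-GFP in 1% FBS DMEM, stimulated with 500 pg/mL TGF-beta after compound addition. %Activity was normalised to no-cell wells (complete cell-killing) and DMSO (no toxicity), and curves were fitted and classified.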
HT1080 IDH1KD tx = kills HT-1080 cells with IDH1 knockdown; HT-1080 IDH1 knockdown viability, ATP luminescence, 48 h; Potency, µM (doses to about 46.1 µM), without a hit: at the top dose activity, negative = toxicity, most hits filed as cytotoxic; hit rate 2% among 360,000; AID 686971;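 further: 0% = DMSO wells and -100% = cell-free medium wells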
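CellTiter-Glo luminescence after 48 h compound exposure at 37 degrees C of IDH1-knockdown HT-1080 cells in 5% FBS RPMI. %Activity scaled between DMSO wells and cell-free media wells, with curves fitted and assigned curve classes.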
KB-V1 cytotox = KB-V1 MDR subline cytotoxicity | KB-V1 MDR cells viability, CellTiter-Glo, 72 h | AID 1347076 | hit rate 3.4% among 400,000 | Potency, µM (highest dose often 46.1 µM), most hits filed as cytotoxic; further: on the % scale 0 is the no-effect control and ±100 the full control effect; nearly all actives have a fitted effect of over 60% in size
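Cells of the MDR subline KB-V1 are plated, dosed with compound at multiple concentrations, and incubated 72 h at 37 degrees C; CellTiter-Glo is then added and luminescence read after 10 min.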
HT1080-NT tox = kills 2HG-producing HT-1080-NT fibrosarcoma cells; HT-1080-NT fibrosarcoma viability, CellTiter-Glo ATP luminescence, 48 h; Potency, µM (top dose mostly 46.1 µM), without a hit: top-dose activity, negative = less viability, actives largely listed as cytotoxic; hit rate 1.6% among 360,000; AID 686970;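 further: NT is the 2HG producing partner of a matched IDH1 knockdown line; 0% = DMSO-treated cells and -100% = media-only wells without cells; nearly all actives have a fitted effect of over 55% in size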
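Viability of the 2HG-overproducing fibrosarcoma line after 48 hours of compound exposure at 37 degrees C was determined by luminescence with CellTiter-Glo, and concentration-effect curves were then fitted and categorized.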
TGFb SMAD3 inh = inhibitors of TGF-b signaling; hit rate 1.2% among 410,000; Potency, µM (doses to about 46.1 µM), without a hit: at the top dose activity, negative = inhibition, actives largely listed as inhibitors; AID 588855; HepG2 CAGA-GFP TGF-b/SMAD3 reporter, GFP fluorescence, 18 h; TGF-beta stimulated, 500 pg/mL final; further: on the % scale 0 is the no-effect control and ±100 the full control effect; nearly all actives have a fitted effect of over 65% in size
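Read-out: total well GFP (ex488/em500-530) summed from mean per-cell fluorescence. Cells: HEPG2 CAGA-GFP, 1% FBS DMEM, 18 h at 37 degrees C with 500 pg/mL final TGF-beta. Unstimulated wells served as the full-inhibition control; stimulated DMSO wells = 0%.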
KB-3-1 tox = KB-3-1 parental cell cytotoxicity; KB-3-1 viability, CellTiter-Glo ATP luminescence, 72 h; Potency, µM (highest dose often 46.1 µM), hits mostly cytotoxic; hit rate 1.4% among 400,000; AID 1347075; further: on the % scale 0 is the no-effect control and ±100 the full control effect; nearly all actives have a fitted effect of over 60% in size
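Parental KB-3-1 viability, qHTS format: 72 h compound exposure, 37 °C; CellTiter-Glo; media-only wells and DMSO plates as controls; concentration-effect fits on corrected data.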
* marks the source's active call; other numbers are inactive results; i = inactive; u = inconclusive; x = not tested or not shown; [ ] = dose if it differs, or a comment. The call rests on the fitted dose curve; in most records, active means well fitted curve in the direction sought with a large enough effect; inconclusive means small, poorly fitted or top-dose-only effect, or another doubt; inactive means no such curve, though single readings can be large; an effect the other way counts as inactive or inconclusive. Potency means the concentration at half of the fitted maximal effect.

SMILES	HepG2 tox	HT1080 IDH1KD tx	KB-V1 cytotox	HT1080-NT tox	TGFb SMAD3 inh	KB-3-1 tox
O=C(N/N=C/C(Cl)=C/c1ccc([N+](=O)[O-])cc1)C(=O)Nc1ccccc1C(=O)O	4.2%	-0.4%	2.06µM*	25.8%	-3.0%	7.31µM*
O=C(CSc1ncc2c(n1)-c1cc(Cl)ccc1N(Cc1ccccc1)S2(=O)=O)Nc1ccc(F)cc1F	-3.7%	x	13µM*	x	0.5%	i
Cc1cc2[nH]c3c(c[n+](C)c4ccccc34)c2cc1C	10µM*	20.6µM*	i	u	u	u
C=CCN(CC=C)C(=S)NC(=O)c1ccc(OC)c(Br)c1	-13.8%	3.16µM*	u	u	-27.1%	u
COC(=O)c1ccccc1NC(=O)c1cnn2c1NC(=C1CC1)C=C2C(F)F	3.4%	x	u	x	24.1%	u
CC(C)c1noc2ncc(C(=O)c3cc(Cl)cc(Cl)c3O)cc12	-32.9%	0.5%	16.4µM*	0.7%	u	u
COc1ccc(N2CCN(C3C(=O)c4ccccc4N3C(C)=O)CC2)cc1 (centres undefined)	-26.3%	x	i	x	0.0%	i
CCCc1nnc(NC(=O)c2nc(S(=O)(=O)Cc3cccc(C)c3)ncc2Cl)s1	-98.9%	u	i	u	u	i
Cc1ccc(C(c2sc3nc(-c4ccco4)nn3c2O)N2CCCCC2)cc1 (centres undefined)	-10.1%	x	i	x	-25.1%	i
O=C1OCC2=C1C(c1ccc(F)cc1)Sc1ccccc1N2 (centres undefined)	-28.2%	-2.0%[9.24 µM]	u	u	7.9%	i
O=C(NCC(=O)N(CC1CCCO1)C1(C(=O)NC2CCCC2)CCCCC1)c1ccccc1 (centres undefined)	-4.9%	2.9%	14.6µM*	4.9%	11.3%	i
COc1cccc(NC(=O)Cn2c(=O)n(CC(=O)NCc3ccc(C)cc3)c(=O)c3sccc32)c1	-2.3%	x	x	x	-0.6%	x
CCCCN=C1NN=C(c2ccc3c(c2)OCCO3)CS1	-24.2%	-14.2%	i	-18.8%	5.7%	i
CSc1nc(NS(=O)(=O)c2cc(C)c(Cl)cc2Cl)nn1C	-0.1%	1.3%	i	7.9%	0.0%	i
COc1ccc2nc(NC(=O)C3CCCN(S(=O)(=O)c4cccs4)C3)sc2c1 (centres undefined)	-49.5%	-18.4%	i	-13.4%	22.3%	i
CN1CCN(CCCN2c3ccccc3Sc3ccc(S(=O)(=O)N(C)C)cc32)CC1	11.2µM*	11.6µM*	20.6µM*	18.4µM*	u	i
Cc1nn(-c2ccccc2)c(Cl)c1CN(C(=O)CCl)c1cccc2ccccc12	-112.6%	5.17µM*	u	4.11µM*	u	18.4µM*
O=S(=O)(c1cccc(Cl)c1)c1nnn2c1nc(NC1CCCC1)c1sccc12	-29.8%	x	i	x	-15.0%	i
CC(O)C(NS(=O)(=O)c1ccc(Cl)cc1)C(=O)OCC(=O)c1ccc2c(c1)NC(=O)CO2 (centres undefined)	8.5%	12.6%	u	4.0%	-1.5%	i
COc1ccc2cc(/C=C/C(=O)N3CCN(CC(=O)N4CCCCCC4)CC3)ccc2c1	-33.0%	-1.8%	14.6µM*	-29.6%	0.0%	i
CC1Cc2ccccc2N1S(=O)(=O)c1ccc2c(c1)n(C)c(=O)c(=O)n2C (centres undefined)	0.4%	-8.4%	16.4µM*	-6.3%	-9.4%	i
Cc1ccc(N2CC(C(=O)Nc3cccc(S(=O)(=O)N4CCOCC4)c3)CC2=O)cc1 (centres undefined)	-4.1%	2.2%	i	2.0%	-1.4%	i
CC(CC(=O)NCc1ccc(Cl)cc1Cl)CC1=NS(=O)(=O)c2ccccc2N1 (centres undefined)	-17.6%	x	u	x	u	i
O=C(Nc1ccc(C2CC2(Cl)Cl)cc1)c1ccccc1Br (centres undefined)	-20.1%	11.5%	18.4µM*	4.3%	u	i
CCn1nc(-c2ccc(C)cc2)nc2c(=O)n(C)c(=O)nc1-2	0.708µM*	x	i	x	0.501µM*	i
SMILES	HepG2 tox	HT1080 IDH1KD tx	KB-V1 cytotox	HT1080-NT tox	TGFb SMAD3 inh	KB-3-1 tox
CCN(CC)S(=O)(=O)c1cccc(NC(=O)CNc2cccc(S(=O)(=O)N3CCOCC3)c2)c1	-23.1%	x	20.6µM*	x	u	1.3µM*
COc1ccc(OC)c(NC(=O)Cc2nn(C)c(=O)c3ccccc23)c1	-27.0%	-29.5%	u	-10.1%	u	i
Cc1cccc(N2CCN(C(=O)C3CCCN(S(=O)(=O)c4ccc(Br)s4)C3)CC2)c1C (centres undefined)	-26.5%	x	x	x	u	x
O=C(COC(=O)c1ccc(Cl)c(Cl)c1)Nc1cccnc1Cl	-2.9%	17.6%	i	u	-26.7%	i
CSc1cccc(NC(=O)CN2C(=O)COc3ccc(S(=O)(=O)N4CCC(C)CC4)cc32)c1	-16.3%	x	x	x	-22.3%	x
COc1ccc(C(NC(C)=O)c2ccc3cccnc3c2O)c(OC)c1 (centres undefined)	-7.2%	6.51µM*	u	u	-13.2%	7.31µM*
COc1cccc(/C=N/NC(=O)c2cc3cc([N+](=O)[O-])ccc3s2)c1O	10µM*	2.91µM*	u	4.11µM*	0.0%	u
COc1ccc(C2=NN(C(=O)/C=C/c3ccccc3)C(c3ccccc3)C2)c(OC(C)=O)c1 (centres undefined)	-0.4%	u	2.91µM*	-8.7%	-3.2%	u
CCOC(=O)C1CCCN(Cc2cn3c(-c4cccc(Br)c4)nnc3s2)C1 (centres undefined)	-24.0%	x	i	x	-16.2%	i
CCc1nc2c(OCc3ccc(Cl)cc3Cl)cccn2c1N(C)C(=O)CC(C)C	11.2µM*	u	u	25.9µM*	u	u
CCOC(=O)C(NC(=O)c1ccc(OC)cc1)(OCC1(CC)COC1)C(F)(F)F (centres undefined)	-12.8%	15.3%	i	21.3%	u	i
CCOC(=O)c1c(C)c(C(=O)Nc2ccc3c(c2)OCCO3)c(C)n1C	-1.5%	u	14.6µM*	u	15.0%	u
COc1ccc(Nc2nc3ccc(C)cc3cc2C#N)c(OC)c1	-2.6%	0.3%	u	19.7%	9.1%	i
O=S(=O)(Nc1ncnc2scc(-c3ccc(F)cc3)c12)c1cc(F)ccc1F	-4.4%	-0.9%	18.4µM*	-11.8%	u	u
O=C(CCCCn1c(=O)c2ccccc2n(CC(=O)Nc2ccccc2)c1=O)NCc1ccccc1Cl	-6.9%	x	u	x	-0.3%	i
Cc1cc(NC(=O)C2CCCN(S(=O)(=O)c3cn(C)cn3)C2)ccc1Br (centres undefined)	-21.4%	x	x	x	-15.5%	x
